Measured values published in PubChem BioAssay (EPA / NIEHS).
Where “and” joins values, the source holds several entries; their conditions need not be identical. Identical values can stand only once. More than one record can exist for a structure, and the calls need not agree. Calls of active or inactive are those of the source. Rule for the calls: active = hit-call score of the fitted dose curve at least 0.9, where 1 is the maximum; inactive = score below 0.9.

Legend:
[1] = read-out: Vascular endothelial growth factor receptor 2 (Homo sapiens) (UniProt P35968); test: BSK_4H_VEGFRII: BioMAP Diversity Plus: 4H Assay for Vascular endothelial growth factor receptor 2 (VEGFR2) Biomarker Activity (AID 2283031); conditions: primary human endothelial cells (HUVEC); actives raise or lower the signal;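 for AC50: cell-surface VEGFR2 protein level quantified by ELISA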
Procedure, shortened: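 Primary human umbilical vein endothelial cells (4H system), 24 h exposure; cell-surface VEGFR2 measured by ELISA. Bidirectional fitting versus DMSO; cytotoxicity checked in parallel by SRB total-protein staining.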

[2] = read-out: Human Leukocyte Antigen - DR isotype (HLADR), HLA-DRA (gene 3122); test: BSK_BE3C_HLADR: BioMAP Diversity Plus: BE3C Assay for Human Leukocyte Antigen - DR isotype (HLADR) Biomarker Activity (AID 2283032); conditions: primary human bronchial epithelial cells; actives raise or lower the signal
Procedure, shortened: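 Primary human bronchial epithelial cells (BE3C); 24 h chemical exposure; HLA-DR by ELISA; bidirectional curve fit vs DMSO baseline.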

[3] = read-out: Vascular cell adhesion molecule 1 (VCAM1), VCAM1 (gene 7412); test: BSK_4H_VCAM1: BioMAP Diversity Plus: 4H Assay for Vascular cell adhesion molecule 1 (VCAM1) Biomarker Activity (AID 2283033); conditions: primary human endothelial cells (HUVEC); actives raise or lower the signal
Procedure, shortened: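 HUVEC, 24 h post-dose; VCAM-1 by ELISA. Bidirectional curve fit vs DMSO baseline. Parallel SRB total-protein stain (0.1% SRB after 10% TCA fixation, 560 nm) for cytotoxicity.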

[4] = read-out: Interferon-gamma inducible Protein 10 (IP10), CXCL10 (gene 3627); test: BSK_BE3C_IP10: BioMAP Diversity Plus: BE3C Assay for Interferon-gamma inducible Protein 10 (IP10) Biomarker Activity (AID 2283034); conditions: primary human bronchial epithelial cells; actives raise or lower the signal
Procedure, shortened: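 ELISA readout of IP-10 in BE3C system: primary human bronchial epithelial cells, 24 h post-dosing; bidirectional curve fit vs DMSO baseline.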

[5] = read-out: Monokine induced gamma interferon (MIG), CXCL9 (gene 4283); test: BSK_BE3C_MIG: BioMAP Diversity Plus: BE3C Assay for Monokine induced gamma interferon (MIG) Biomarker Activity (AID 2283035); conditions: primary human bronchial epithelial cells; actives raise or lower the signal
Procedure, shortened: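 Dose cells (human primary bronchial epithelial), incubate 24 h, quantify MIG by ELISA, then fit concentration–response in both directions relative to DMSO control.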

[6] = read-out: Transforming growth factor beta 1 (TGFb1), TGFB1 (gene 7040); test: BSK_BE3C_TGFb1: BioMAP Diversity Plus: BE3C Assay for Transforming growth factor beta 1 (TGFb1) Biomarker Activity (AID 2283036); conditions: primary human bronchial epithelial cells; actives raise or lower the signal
Procedure, shortened: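 Read-out: ELISA for TGF-b1 in primary human bronchial epithelial cultures, 24 h post-dose. Bidirectional curve fitting vs DMSO control; gain or loss of signal both scored.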

[7] = read-out: Plasminogen activator inhibitor-1 (PAI1), SERPINE1 (gene 5054); test: BSK_BE3C_PAI1: BioMAP Diversity Plus: BE3C Assay for Plasminogen activator inhibitor-1 (PAI1) Biomarker Activity (AID 2283037); conditions: primary human bronchial epithelial cells; actives raise or lower the signal
Procedure, shortened: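 ELISA read-out of PAI-1 from human bronchial epithelial primary cells, 24 h post-dosing; bidirectional curve fit vs DMSO baseline, gain or loss of signal scored.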

[8] = read-out: urokinase plasminogen activator (uPA), PLAU (gene 5328); test: BSK_BE3C_uPA: BioMAP Diversity Plus: BE3C Assay for urokinase plasminogen activator (uPA) Biomarker Activity (AID 2283038); conditions: primary human bronchial epithelial cells; actives raise or lower the signal
Procedure, shortened: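 Primary human bronchial epithelial cells, uPA measured by ELISA 24 h after dosing. Bidirectional change relative to DMSO; cytotoxicity checked in parallel cultures by sulforhodamine B total-protein staining.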

[9] = read-out: Urokinase-type plasminogen activator receptor (uPAR), PLAUR (gene 5329); test: BSK_BE3C_uPAR: BioMAP Diversity Plus: BE3C Assay for Urokinase-type plasminogen activator receptor (uPAR) Biomarker Activity (AID 2283039); conditions: primary human bronchial epithelial cells; actives raise or lower the signal
Procedure, shortened: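 ELISA readout of uPAR on human lung primary bronchial epithelial cells, 24 h post-dosing. Bidirectional curve fit relative to DMSO vehicle baseline; gain or loss of signal both scored.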

[10] = read-out: Interleukin-6 (IL6), IL6 (gene 3569); test: BSK_CASM3C_IL6: BioMAP Diversity Plus: CASM3C Assay for Interleukin-6 (IL6) Biomarker Activity for (AID 2283040); conditions: primary human coronary artery smooth muscle cells; actives raise or lower the signal
[11] = read-out: Tissue plasminogen activator (tPA), PLAT (gene 5327); test: BSK_BE3C_tPA: BioMAP Diversity Plus: BE3C Assay for Tissue plasminogen activator (tPA) Biomarker Activity (AID 2283041); conditions: primary human bronchial epithelial cells; actives raise or lower the signal
Procedure, shortened: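 ELISA read-out of tPA on human primary bronchial epithelial cells, 24 h post-dosing; bidirectional fit vs DMSO negative control/baseline.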

[12] = read-out: Interleukin-8 (IL8), CXCL8 (gene 3576); test: BSK_CASM3C_IL8: BioMAP Diversity Plus: CASM3C Assay for Interleukin-8 (IL8) Biomarker Activity (AID 2283042); conditions: primary human coronary artery smooth muscle cells; actives raise or lower the signal;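 note: IL-8 protein level quantified by ELISA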
[13] = read-out: Human Leukocyte Antigen - DR isotype (HLADR), HLA-DRA (gene 3122); test: BSK_CASM3C_HLADR: BioMAP Diversity Plus: CASM3C Assay for Human Leukocyte Antigen - DR isotype (HLADR) Biomarker Activity (AID 2283043); conditions: primary human coronary artery smooth muscle cells; actives raise or lower the signal;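 note: cell-surface HLA-DR protein level quantified by ELISA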
[14] = read-out: Macrophage colony-stimulating factor (MCSF), CSF1 (gene 1435); test: BSK_CASM3C_MCSF: BioMAP Diversity Plus: CASM3C Assay for Macrophage colony-stimulating factor (MCSF) Biomarker Activity (AID 2283044); conditions: primary human coronary artery smooth muscle cells; actives raise or lower the signal;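 note: M-CSF protein amount quantified by ELISA after 24 h exposure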
[15] = read-out: Low-density lipoprotein receptor (LDLR), LDLR (gene 3949); test: BSK_CASM3C_LDLR: BioMAP Diversity Plus: CASM3C Assay for Low-density lipoprotein receptor (LDLR) Biomarker Activity (AID 2283045); conditions: primary human coronary artery smooth muscle cells; actives raise or lower the signal;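 note: LDLR protein level on the cell surface quantified by ELISA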
[16] = read-out: Monocyte Chemoattractant Protein-1 (MCP1), CCL2 (gene 6347); test: BSK_CASM3C_MCP1: BioMAP Diversity Plus: CASM3C Assay for Monocyte Chemoattractant Protein-1 (MCP1) Biomarker Activity (AID 2283046); conditions: primary human coronary artery smooth muscle cells; actives raise or lower the signal;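 note: MCP-1 level quantified by ELISA 24 h after dosing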
[17] = BSK_CASM3C_Proliferation: Cell Proliferation Assessment in the BioMAP Diversity Plus: CASM3C Assay (AID 2283047); conditions: primary human coronary artery smooth muscle cells;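 note: sulforhodamine B total protein stain as relative cell number at 560 nm; sub-confluent cells exposed 48 h before staining; fitted both ways against DMSO so gain or loss of cell number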
[18] = read-out: Monokine induced gamma interferon (MIG), CXCL9 (gene 4283); test: BSK_CASM3C_MIG: BioMAP Diversity Plus: CASM3C Assay for Monokine induced gamma interferon (MIG) Biomarker Activity (AID 2283048); conditions: primary human coronary artery smooth muscle cells; actives raise or lower the signal;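 note: MIG protein level measured by ELISA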
[19] = read-out: serum amyloid A (SAA), SAA1 (gene 6288); test: BSK_CASM3C_SAA: BioMAP Diversity Plus: CASM3C Assay for serum amyloid A (SAA) Biomarker Activity (AID 2283049); conditions: primary human coronary artery smooth muscle cells; actives raise or lower the signal;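 note: SAA protein level quantified by ELISA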

Measured: AC50

Cc1cnccn1
active: [17] 196 nM
inactive: all other assays above

O=S(=O)(O)CCC(F)(F)C(F)(F)C(F)(F)C(F)(F)F
not listed: [6]
inactive: all other assays above

OC(O)C(F)(F)C(F)(F)F
not listed: [6]
inactive: all other assays above

C[C@]12CC[C@H]3C(=CCc4cc(O)ccc43)[C@@H]1CCC2=O
active: [4] 6.48 µM | [15] 14.3 µM
inactive: all other assays above

CCOC(=O)CC(=O)C(F)(F)C(F)(F)F
not listed: [6]
inactive: all other assays above

C=C(C)C(=O)OCC(F)(F)C(F)(F)C(F)(F)C(F)F
not listed: [6]
inactive: all other assays above

CCN=C1C=CC(=C(c2ccc(N(CC)CC)cc2)c2ccc(N(CC)CC)cc2)c2ccccc21
active: [2] 1.85 µM and 1.69 µM | [3] 2.13 µM and 2.05 µM | [4] 2.46 µM and 2.22 µM | [5] 2.48 µM and 2.92 µM | [7] 716 nM and 210 nM | [8] 2.03 µM | [9] 1.93 µM and 1.74 µM | [11] 1.54 µM and 976 nM | [13] 4.2 µM and 3.11 µM | [14] 5.89 µM and 2.3 µM | [16] 4.84 µM and 4.54 µM | [17] 1.09 µM and 1.31 µM | [18] 5.1 µM and 5.25 µM | [19] 371 nM and 1.07 µM
inactive: [1] | [8] | [10] | [12] | [15]

FC(F)(F)C(F)(F)C(F)(F)CC1CO1 (stereo not drawn)
not listed: [6]
inactive: all other assays above

Brc1nc2ccccc2s1
inactive: all assays above

CCOC(C=C(C)CCC=C(C)C)OCC
active: [3] 31.5 µM | [10] 20 µM | [13] 20 µM | [14] 20 µM | [15] 10.3 µM | [16] 28.9 µM | [17] 33700 nM | [18] 34.4 µM
not listed: [1]
inactive: all other assays above

Cc1ccc(S(=O)(=O)C(I)I)cc1
inactive: [15]
active: [1] 1.87 µM | [2] 7 µM | [3] 2.19 µM | [4] 6.58 µM | [5] 11 µM | [6] 7.3 µM | [7] 5.39 µM | [8] 6.62 µM | [9] 6.81 µM | [10] 2.67 µM | [11] 5.4 µM | [12] 3.52 µM | [13] 2.61 µM | [14] 2.17 µM | [16] 2.78 µM | [17] 1370 nM | [18] 5.05 µM | [19] 987 nM

O=C1C=CC(=O)N1c1ccc(Cc2ccc(N3C(=O)C=CC3=O)cc2)cc1
active: [1] 10.6 µM | [2] 2.8 µM | [3] 9.59 µM | [4] 2.6 µM | [5] 6.3 µM | [6] 1.6 µM | [7] 3.54 µM | [8] 2.62 µM | [9] 3.31 µM | [10] 9.64 µM | [11] 3.46 µM | [12] 11 µM | [13] 2.88 µM | [14] 5.07 µM | [15] 2.03 µM | [16] 4.19 µM | [17] 688 nM | [18] 5.42 µM | [19] 3210 nM

C[Si](Cl)(Cl)CCC(F)(F)C(F)(F)C(F)(F)C(F)(F)C(F)(F)C(F)(F)F
not listed: [6]
inactive: all other assays above

O=C(c1ccccc1)c1ccc(O)cc1O
inactive: all assays above

O=C(O)C(F)(F)C(F)(F)C(F)(F)OC(F)(C(F)(F)F)C(F)(F)F
not listed: [6]
inactive: all other assays above

C=CC(=O)OCC(F)(F)C(F)(F)C(F)(F)C(F)(F)C(F)(F)C(F)(F)C(F)(F)C(F)F
not listed: [6]
inactive: all other assays above

NC(=O)C(F)(F)C(F)(F)C(F)(F)C(F)(F)C(N)=O
not listed: [6]
inactive: all other assays above

O=C(O)CCC(F)(F)C(F)(F)C(F)(F)F
not listed: [6]
inactive: all other assays above

O=C=Nc1cccc2c(N=C=O)cccc12
inactive: all assays above

OCC(O)CC(F)(F)C(F)(F)C(F)(F)C(F)(F)F (stereo not drawn)
not listed: [6]
inactive: all other assays above

O=C=NCc1cccc(CN=C=O)c1
inactive: all assays above

OCC(F)(F)C(F)(F)C(F)(F)C(F)(F)C(F)(F)C(F)(F)CO
not listed: [6]
inactive: all other assays above

CN(C(=O)C(F)(F)C(F)(F)C(F)(F)F)[Si](C)(C)C
not listed: [6]
inactive: all other assays above
